In PubChem BioAssay AID2313 (Broad Institute, 2010):
Out of some 22,000 compounds screened, about 460 (2.1%) were called active. About 2% were inconclusive and are not listed. The sample holds actives, similar compounds and a random draw of the others, so the mix is not that of the screen. Values without a mark were called inactive.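 The calls were made as follows: active = mean inhibition across valid replicates above about 65% (limit read from the data); inconclusive = mean under the limit, yet half or more replicates past it; inactive = the rest.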

Assay: Shh-driven Gli reporter inhibition – luminescence, Shh-LIGHT2 cells, Gli-luciferase, primary screen (AID 2313);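 also: pathway switched on by Shh-conditioned medium diluted 1 in 25 in low serum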
Details: 30 h, stronger effect = higher value
`C[C@H]1CN([C@@H](C)CO)C(=O)c2cc(NC(=O)Nc3ccccc3)ccc2O[C@H]1CN(C)S(C)(=O)=O` showed an inhibition of -21%.
Compound `C[C@H]1CN([C@@H](C)CO)C(=O)Cc2cc(NS(=O)(=O)c3ccc(F)cc3)ccc2O[C@H]1CN(C)Cc1ccc(C(F)(F)F)cc1` has an inhibition of 30.1%.
For `C[C@@H]1CN([C@H](C)CO)C(=O)Cc2cc(NC(=O)Cn3cnnn3)ccc2O[C@H]1CN(C)CC1CCCCC1`, the inhibition was -28.8%.
In the case of `Cc1ccc(S(=O)(=O)N(C)C[C@@H]2Oc3c(NC(=O)C4CC4)cccc3C(=O)N([C@H](C)CO)C[C@@H]2C)cc1`, the inhibition is reported as 115% (active).
In the case of `CNC[C@H]1Oc2ccc(NS(=O)(=O)c3ccc(F)cc3)cc2CC(=O)N([C@H](C)CO)C[C@H]1C`, the inhibition is reported as -2.19%.
Work on `Cc1ccc(S(=O)(=O)N(C)C[C@@H]2Oc3c(NC(=O)Nc4c(C)noc4C)cccc3C(=O)N([C@@H](C)CO)C[C@@H]2C)cc1` yielded an inhibition of -32.7%.
Work on `Cc1ccc(Nc2nc(C)cc(C)c2C(N)=O)cc1` yielded an inhibition of -37.3%.
Compound `C=C1C(=O)OC2/C=C(\C)CC3C=C(CC/C=C(\C)CCC12)C(=O)O3` (stereo unspecified) has an inhibition of 39.9%.
Work on `C[C@H]1CN([C@@H](C)CO)C(=O)Cc2cc(NC(=O)Nc3ccccc3)ccc2O[C@H]1CN(C)S(=O)(=O)c1cn(C)cn1` yielded an inhibition of -32.8%.
Work on `COc1ccc(NC(=O)N(C)C[C@@H]2Oc3c(NC(=O)Nc4cccc5ccccc45)cccc3C(=O)N([C@@H](C)CO)C[C@H]2C)cc1` yielded an inhibition of 3.07%.
Work on `C[C@@H]1CN([C@H](C)CO)C(=O)c2cccc(NC(=O)Nc3ccc4c(c3)OCO4)c2O[C@H]1CN(C)C(=O)Nc1ccc(F)cc1` yielded an inhibition of -8.45%.
In the case of `C[C@@H]1O[C@@H](O[C@H]2[C@@H](Oc3cc(O)c4c(c3)O[C@H](c3ccc(O)cc3)CC4=O)O[C@H](CO)[C@@H](O)[C@@H]2O)[C@H](O)[C@H](O)[C@H]1O`, the inhibition is reported as -8.61%.
Compound `O=C(O)c1ccc(NS(=O)(=O)c2ccc3c4c(cccc24)C(=O)N3)cc1` has an inhibition of -9.19%.
`COc1ccc(S(=O)(=O)N(C)C[C@@H]2OCCCC[C@@H](C)Oc3ccc(NS(C)(=O)=O)cc3C(=O)N([C@H](C)CO)C[C@@H]2C)cc1` showed an inhibition of 54.6%.
With `CC(C)NC(=O)N(C)C[C@H]1Oc2c(NC(=O)c3ccncc3)cccc2C(=O)N([C@@H](C)CO)C[C@H]1C` the inhibition was 10.7%.
For `COc1ccc(NC(=O)Nc2ccc3c(c2)CC(=O)N([C@@H](C)CO)C[C@@H](C)[C@@H](CN(C)Cc2ccc(Cl)c(Cl)c2)O3)cc1`, the inhibition was 38.8%.
`C[C@@H]1CN([C@H](C)CO)C(=O)Cc2cc(NC(=O)Nc3ccccc3)ccc2O[C@H]1CN(C)Cc1ccc(Cl)c(Cl)c1` showed an inhibition of -42%.
`O=C(OC1=CC(=O)c2cccc3cccc1c23)c1ccccc1` gave an inhibition of -20.2%.
Compound `C=C1C(=O)O[C@H]2C3=C(C)C[C@H](OC(C)=O)C[C@]3(C)CC[C@@H]12` has an inhibition of -2.37%.
Work on `C[C@H]1CN([C@@H](C)CO)C(=O)Cc2cc(NS(=O)(=O)c3cccs3)ccc2O[C@H]1CN(C)Cc1ccncc1` yielded an inhibition of -17.7%.
`CC(C)(C)c1ccc(Cn2c(=N)n(CC(=O)O)c3ccccc32)cc1` showed an inhibition of -5.52%.
Work on `COc1ccc(S(=O)(=O)N(C)C[C@H]2Oc3c(NC(=O)Nc4ccc5c(c4)OCO5)cccc3C(=O)N([C@H](C)CO)C[C@@H]2C)cc1` yielded an inhibition of 18.1%.
In the case of `Oc1ccc(CN2CCCC2)c2cccnc12`, the inhibition is reported as 85% (active).
`CC(C)(C)c1ccc(-c2[nH]nc(NC(=O)c3ccccc3Cl)c2Br)cc1` showed an inhibition of 25.9%.
In the case of `Oc1c(Cl)cc(Cl)c(Cl)c1Cc1c(O)c(Cl)cc(Cl)c1Cl`, the inhibition is reported as 102% (active).
With `CC1(C)C2CC[C@]3(C)C(C(=O)C=C4[C@@H]5C[C@@](C)(C(=O)O)CC[C@]5(C)CC[C@]43C)[C@@]2(C)CC[C@@H]1O` (stereo partly specified) the inhibition was 66.5% (active).
`COc1ccc(CN2C(=O)CC(Cc3ccc(C)cc3)C2=O)cc1OC` (stereo unspecified) gave an inhibition of 4.43%.
With `C[C@H](CO)N1C[C@H](C)[C@H](CN(C)S(=O)(=O)c2ccccc2)Oc2c(NC(=O)Nc3ccccc3)cccc2C1=O` the inhibition was 14.8%.
In the case of `C[C@@H]1CN([C@H](C)CO)C(=O)Cc2cc(NS(=O)(=O)c3ccc(Cl)cc3)ccc2O[C@@H]1CN(C)C`, the inhibition is reported as -10.8%.
Compound `CC(=O)Nc1nc2ccccc2s1` has an inhibition of -52.3%.
For `Cc1ccc(OCc2n[nH]c(=S)n2C2CCCCC2)c2c1CCC2`, the inhibition was 9.84%.
Work on `C[C@@H]1CN([C@@H](C)CO)C(=O)Cc2cc(NC(=O)Nc3ccc4c(c3)OCO4)ccc2O[C@@H]1CN(C)S(=O)(=O)c1ccc(Cl)cc1` yielded an inhibition of 38.3%.
`Cc1noc(C)c1NC(=O)Nc1ccc2c(c1)C(=O)N([C@@H](C)CO)C[C@H](C)[C@H](CN(C)S(=O)(=O)c1ccc(Cl)cc1)O2` showed an inhibition of -26.2%.
`Cc1cccc(NC(=O)c2ccc(C)c(S(=O)(=O)N3CCCC3)c2)c1` showed an inhibition of -48.9%.
`C[C@@H]1CCCCO[C@H](CN(C)C(=O)NC2CCCCC2)[C@@H](C)CN([C@H](C)CO)C(=O)c2cc(NS(C)(=O)=O)ccc2O1` gave an inhibition of -30.2%.
For `CC(=O)Nc1ccc(Nc2c3c4c(cccc4[nH]c2=O)C(=O)c2ccccc2-3)cc1`, the inhibition was 88.2% (active).
Work on `COC(NC(=O)c1ccccc1)(C(F)(F)F)C(F)(F)F` yielded an inhibition of -45.7%.
For `C/C=C(/C)C(=O)O[C@H]1CC(C)(C)C[C@H]2C3=CCC4[C@@]5(C)CC[C@H](O[C@@H]6O[C@H](C(=O)O)[C@@H](O[C@@H]7O[C@H](CO)[C@H](O)[C@H](O)[C@H]7O[C@@H]7O[C@H](CO)[C@@H](O)[C@H](O)[C@H]7O)[C@H](O)[C@H]6O[C@@H]6O[C@@H](C)[C@H](O)[C@@H](O)[C@H]6O)C(C)(C)C5CC[C@@]4(C)[C@]3(C)[C@@H](OC(C)=O)[C@@H](O)[C@@]12COC(C)=O` (stereo partly specified), the inhibition was 97.7% (active).
With `O=C(Nc1ccccc1)Nc1cc(C2CC2)nn1-c1ccccc1` the inhibition was -37.7%.
`O=C(CCCCn1cnc2ccccc21)c1ccccc1` gave an inhibition of -10.1%.
In the case of `O=C(O)CCC(=O)N(Cc1ccccc1)Cc1cn(-c2ccccc2)nc1-c1cccnc1`, the inhibition is reported as -8.01%.
Work on `CC(C)NC(=O)Nc1ccc2c(c1)C(=O)N([C@H](C)CO)C[C@H](C)[C@@H](CN(C)CC1CCCCC1)OCCCC[C@@H](C)O2` yielded an inhibition of -21.5%.
`Cc1noc(C)c1S(=O)(=O)N(C)C[C@@H]1Oc2c(NS(=O)(=O)c3cn(C)cn3)cccc2C(=O)N([C@H](C)CO)C[C@@H]1C` gave an inhibition of -16%.
Compound `C[C@H](CO)N1C[C@H](C)[C@@H](CN(C)C(=O)Nc2ccc3c(c2)OCO3)Oc2c(cccc2N(C)C)C1=O` has an inhibition of -27%.
`C[C@H](CO)N1C[C@H](C)[C@H](CN(C)Cc2ccc3c(c2)OCO3)Oc2c(cccc2N(C)C)C1=O` showed an inhibition of -27.6%.
In the case of `C[C@@H]1CN([C@H](C)CO)C(=O)Cc2cc(NC(=O)C3CCCCC3)ccc2O[C@@H]1CN(C)S(C)(=O)=O`, the inhibition is reported as -14.6%.
`Cc1cc(=O)[nH]c(SCc2cn3c(C)cc(C)nc3n2)n1` gave an inhibition of -20.5%.
In the case of `C[C@H]1CN([C@@H](C)CO)C(=O)c2cccc(NS(=O)(=O)c3ccc(F)cc3)c2O[C@@H]1CN(C)CC1CC1`, the inhibition is reported as -16.6%.
Work on `COc1ccc(S(=O)(=O)Nc2cccc3c2O[C@@H](CN(C)S(=O)(=O)c2c(C)noc2C)[C@@H](C)CN([C@H](C)CO)C3=O)cc1` yielded an inhibition of 24.8%.
With `C[C@@H]1CC[C@]2(C(=O)O)CC[C@]3(C)C(=CCC4[C@@]5(C)CC[C@H](O)[C@](C)(C(=O)O)C5CC[C@]43C)C2[C@]1(C)O` (stereo partly specified) the inhibition was -18.2%.
For `C[C@@H]1CCCCO[C@H](CN(C)C(=O)Nc2cccc3ccccc23)[C@@H](C)CN([C@H](C)CO)C(=O)c2cc(NC(=O)Nc3ccc4c(c3)OCO4)ccc2O1`, the inhibition was -3.94%.
With `COc1ccc(CN(C)C[C@H]2OCCCC[C@@H](C)Oc3ccc(NC(=O)Nc4cccc5ccccc45)cc3C(=O)N([C@H](C)CO)C[C@@H]2C)cc1` the inhibition was 17.8%.
`Cc1noc(C)c1NC(=O)Nc1ccc2c(c1)C(=O)N([C@H](C)CO)C[C@H](C)[C@H](CN(C)Cc1ccncc1)OCCCC[C@@H](C)O2` showed an inhibition of 0.0543%.
In the case of `O=C(O)c1c(Br)c(Br)c(Br)c(Br)c1-c1c2ccc(=O)cc-2oc2cc(O)ccc12`, the inhibition is reported as -5.58%.
Work on `Cc1cc(=O)oc2cc(OCc3cccc(F)c3)ccc12` yielded an inhibition of -75.4%.
In the case of `CCC(=O)O[C@]1(C(=O)CCl)[C@@H](C)CC2C3CCC4=CC(=O)C=C[C@]4(C)[C@@]3(F)[C@@H](O)C[C@@]21C` (stereo partly specified), the inhibition is reported as 79.4% (active).
In the case of `Cc1ccc(-n2nnnc2-c2cnn(-c3ccccc3)c2C)cc1`, the inhibition is reported as 88.7% (active).
`Cc1onc(-c2c(Cl)cccc2Cl)c1C(=O)N=S(C)(C)=O` showed an inhibition of -19%.
In the case of `CCN1C(=O)c2cccc3c(NC(=S)NC(=O)c4ccccc4)ccc1c23`, the inhibition is reported as 86.3% (active).
`COc1ccc(S(=O)(=O)N(C)C[C@@H]2Oc3ccc(NC(=O)CCN4CCOCC4)cc3CC(=O)N([C@@H](C)CO)C[C@@H]2C)cc1` showed an inhibition of 12.6%.
With `CC(C)(O)C1=CCC23COC(C2)C(O)(C(=O)O)CCC13` (stereo unspecified) the inhibition was 12.8%.
In the case of `C[C@@H]1CN([C@H](C)CO)C(=O)c2cccc(NC(=O)c3nc4ccccc4s3)c2O[C@H]1CN(C)S(=O)(=O)c1ccc(Cl)cc1`, the inhibition is reported as 11%.
For `Cc1noc(C)c1NC(=O)Nc1cccc2c1O[C@@H](CN(C)C(=O)Nc1ccc(C(F)(F)F)cc1)[C@@H](C)CN([C@@H](C)CO)C2=O`, the inhibition was 1.09%.
In the case of `O=C1C=C(SCC(=O)c2ccccc2)SC(c2ccc(Cl)cc2)C1` (stereo unspecified), the inhibition is reported as 82.7% (active).
`Cc1ccc(S(=O)(=O)N(C)C[C@H]2Oc3c(NC(=O)C4CC4)cccc3C(=O)N([C@@H](C)CO)C[C@@H]2C)cc1` gave an inhibition of 28.4%.
`Cc1noc(C)c1NC(=O)Nc1cccc2c1O[C@H](CN(C)S(C)(=O)=O)[C@H](C)CN([C@H](C)CO)C2=O` gave an inhibition of -13.4%.
For `C[C@H]1CN([C@@H](C)CO)C(=O)Cc2cc(NC(=O)C3CC3)ccc2O[C@H]1CN(C)C(=O)Nc1ccc(C(F)(F)F)cc1`, the inhibition was -16.6%.
For `CC1(C)CC[C@]2(C(=O)O)CC[C@]3(C)C(=CCC4[C@@]5(C)CC[C@H](OC6O[C@H](CO)[C@@H](O)[C@H](O[C@@H]7O[C@H](CO)[C@@H](O)[C@H](O)[C@H]7O)[C@H]6O)C(C)(C)C5CC[C@]43C)[C@@H]2C1` (stereo partly specified), the inhibition was 107% (active).
`Cc1ccc(S(=O)(=O)Nc2ccc3c(c2)C(=O)N([C@@H](C)CO)C[C@H](C)[C@@H](CN(C)CC2CC2)O3)cc1` showed an inhibition of 11.4%.
For `COCc1nc2c([nH]1)C(c1ccccc1COc1ccc(Cl)cc1)C(C#N)=C(N)O2` (stereo unspecified), the inhibition was -16.6%.
For `CCC/C=C/C(=O)OC1C(O)C23C(O)OC4(CCC5C6(C)CCC(OC7OC(C(=O)O)C(O)C(OC8OC(CO)C(O)C(O)C8OC8OC(C)C(O)C(O)C8OC8OCC(O)C(O)C8O)C7OC7OC(CO)C(O)C(O)C7O)C(C)(C)C6CCC5(C)C4(C)CC2OC(C)=O)C3CC1(C)C` (stereo unspecified), the inhibition was 104% (active).
